mIDH1 inhibitor: qHTS for Inhibitors of mutant isocitrate dehydrogenase 1 (IDH1): qHTS | IDH1-R132H enzyme, NADPH consumption, diaphorase/resazurin fluorescence | Potency, µM (titrated, usually from 76.6 µM), for the others: top-dose activity change, negative = inhibition, hits mostly inhibitors | Isocitrate dehydrogenase [NADP] cytoplasmic (Homo sapiens), O75874 | 0.093% of 390,000 active; note: potency is the fitted concentration of half-maximal effect; % is set by controls: 0 for no effect and ±100 for the full control effect; nearly all actives have a fitted effect of over 65% in size
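IDH1-R132H (0.5 ug/mL) preincubated 30 min with compound, then NADPH (0.016 mM) and alpha-KG (2 mM) added; 80 min at RT, pH 7.5. Remaining NADPH coupled via diaphorase/resazurin to fluorescence (540/590 nm); concentration-response curves normalized to no-enzyme control.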
Nrf2 block: Nrf2 qHTS screen for inhibitors; AID 504444, 2011; A549 ARE-Fluc reporter, luciferase luminescence, 18-24 h; 2.1% of 360,000 active; Potency, µM (top dose mostly 46 µM), without a hit: at the highest dose activity change, negative = inhibition, hits mostly inhibitors; note: potency is the fitted concentration of half-maximal effect; % is set by controls: 0 for no effect and ±100 for the full control effect; nearly all actives have a fitted effect of over 60% in size
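A549 ARE_Fluc cells, 5000/well, 5% FBS OPTI-MEM; compounds in dose-response, 18-24 h at 37 °C/5% CO2; CellTiter-Fluor viability read (Ex 405/Em 525), then BugLite luciferase luminescence = Nrf2 activity.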
LDHA block: qHTS assay for inhibitors of human lactate dehydrogenase; L-lactate dehydrogenase A chain (Homo sapiens), P00338; 0.15% of 480,000 active; purified LDHA, NADH/diaphorase-resazurin fluorescence; hits give low values; activity change, % (values are at about 110 or 230 µM); in the data active = activity change below about -30%; inconclusive = mostly about -25% to -30%;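 note: plate controls were DMSO wells for no effect and wells without enzyme for full effect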
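LDH5 2 nM; NADH 0.06 mM, pyruvate 0.2 mM; 200 mM Tris pH 7.4, EDTA, Tween-20; 5 min RT. Detection: diaphorase 0.133 mg/mL + resazurin 37 µM, fluorescence ex540/em590 at 0 and 20 min; normalized to enzyme-free and DMSO wells.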
12-LOX inh: Primary qHTS assay for inhibitors of human arachidonate 12S-lipoxygenase (ALOX12): Round 2. 1.1% of 580,000 active. Polyunsaturated fatty acid lipoxygenase ALOX12 (Homo sapiens), P18054. Potency, µM (series often up to 108 µM), without a hit: top-dose activity change, negative = inhibition, actives largely listed as inhibitors. purified 12hLO, xylenol orange hydroperoxide absorbance; note: potency is the fitted concentration of half-maximal effect; % is set by controls: 0 for no effect and ±100 for the full control effect
Target sequence (P18054 whole entry, looked up): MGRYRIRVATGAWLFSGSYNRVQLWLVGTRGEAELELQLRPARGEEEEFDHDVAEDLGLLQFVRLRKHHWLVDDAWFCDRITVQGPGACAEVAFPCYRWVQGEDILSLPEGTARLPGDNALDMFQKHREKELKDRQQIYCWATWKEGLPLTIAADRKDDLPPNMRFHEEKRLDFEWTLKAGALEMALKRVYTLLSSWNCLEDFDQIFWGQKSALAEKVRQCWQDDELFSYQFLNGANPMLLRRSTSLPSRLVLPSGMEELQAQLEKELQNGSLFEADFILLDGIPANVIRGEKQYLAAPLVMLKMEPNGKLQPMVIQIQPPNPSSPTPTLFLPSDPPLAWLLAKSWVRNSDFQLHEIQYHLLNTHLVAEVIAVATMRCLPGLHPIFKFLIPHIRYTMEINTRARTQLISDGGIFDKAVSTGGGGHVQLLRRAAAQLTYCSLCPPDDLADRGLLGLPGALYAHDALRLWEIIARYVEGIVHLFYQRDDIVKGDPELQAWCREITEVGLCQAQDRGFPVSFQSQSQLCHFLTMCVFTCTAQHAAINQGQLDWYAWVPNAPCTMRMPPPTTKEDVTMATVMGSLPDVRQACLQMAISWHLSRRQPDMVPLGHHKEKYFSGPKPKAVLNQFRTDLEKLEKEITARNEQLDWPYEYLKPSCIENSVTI
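Purified human 12hLO at 150 nM in 25 mM Hepes, 0.01% Triton X-100, pH 7.0, preincubated 15 min at room temperature with compound. Reaction started with 40 uM arachidonic acid, 30 min at room temperature. Hydroperoxide measured by Fe-xylenol orange, 573/405 nm absorbance ratio.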
A549 tox: Nrf2 qHTS screen for inhibitors: counterscreen for cytotoxicity | Potency, µM (series often up to 46 µM), without a hit: top-dose activity change, negative = cytotoxicity, most hits filed as inhibitors | 0.16% of 390,000 active | A549 ARE-Fluc cells, CellTiter-Fluor viability, 18-24 h; note: potency is the fitted concentration of half-maximal effect; % is set by controls: 0 for no effect and ±100 for the full control effect
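Cytotoxicity counterscreen: CellTiter-Fluor fluorescence was measured in A549 ARE_Fluc cells after 18-24 h of compound exposure in a concentration series. The subsequent BugLite luminescent read reports ARE-luciferase activity.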
Nrf2 ARE act: qHTS of Nrf2 Activators | AREc32 ARE-luciferase reporter (MCF7-derived line), luminescence, 24 h | Potency, µM (titrated, usually from 46.1 µM), for inactives: at the highest dose activation, hits mostly activators | 0.31% of 410,000 active | AID 624171, 2012; note: potency is the fitted concentration of half-maximal effect; % of control where 0% means no effect; nearly all actives have a fitted effect of over 65% in size
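Nrf2 activation is followed as ARE-luciferase induction in the AREc32 line after one day of compound treatment; luminescence is read with Steady-Glo.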
Starred values were filed as active, the others as inactive; ? = inconclusive; . = no result given; ! = not active in a repeat. The list is not random: actives were taken first. Their share in the collection is about 2.7%. Unless noted, calls come from the whole dose curve; as a rule, active = well fitted curve in the direction sought with a large enough effect; inconclusive = small, poorly fitted or top-dose-only effect, or another doubt; inactive = no such curve, though single readings can be large; an effect the other way counts as inactive or inconclusive.

SMILES	mIDH1 inhibitor	Nrf2 block	LDHA block	12-LOX inh	A549 tox	Nrf2 ARE act
CCCCCn1c(=O)[nH]c2cc(C(=O)N3CCN(Cc4ccc5c(c4)OCO5)CC3)ccc2c1=O	2%	0.82µM*	3	0%	?	1%
O=C(c1ccc(COc2ccc(Cl)cc2)o1)N1CCN(Cc2ccc3c(c2)OCO3)CC1	4%	23µM*	-2	?	-20%	3%
Cn1cc(/C=N/NC(=O)c2cc3cc(Br)ccc3o2)c2ccccc21	4%	-7%	-2	0%	0%	0%
O=C1N/C(=C/c2ccc(N3CCOCC3)o2)C(=O)N1c1ccccc1	2%	-22%	-1	-13%	?	?
CCOC(=O)N1CCN(CC(=O)Nc2nc3ccccc3s2)CC1	11%	-23%	1	5%	3%	1%
COc1cc(C2CC(=O)N3CN(c4ccc(C)cc4)CSC3=C2C#N)cc(Br)c1O (stereo not drawn)	.	.	27	1.3µM*	.	.
Cc1ccc(C(=O)Nc2ccc3oc(=O)ccc3c2)cc1	.	.	0	1%	.	.
CCCOc1ccc(CN(C(=O)c2cc(=O)c3cc(Cl)ccc3o2)C2CCS(=O)(=O)C2)cc1 (stereo not drawn)	.	.	-3	?	.	.
COc1ccc(-c2nn3c(-c4cc(-c5ccccc5)n[nH]4)nnc3s2)cc1	.	23µM*	-1	.	-16%	.
CCOc1ccc(S(=O)(=O)N2CCC(C(=O)N3CCOCC3)CC2)cc1C	3%	-2%	-8	?	-4%	0%
O=C(Nc1ccc2nc(SCC(=O)N3CCc4ccccc43)sc2c1)c1ccccc1	1%	14%	-2	-18%	0%	4%
COc1ccc2[nH]c(=O)c(-c3nnn(-c4ccc(F)cc4)n3)cc2c1	8%	6%	7	10µM*	-14%	-1%
Cc1cc(C)n(-c2ccc3cccc(NS(C)(=O)=O)c3n2)n1	3%	5.2µM*	-8	-9%	-10%	0%
Cc1cc(C)c(NC(=O)Cc2cccs2)c(Cl)c1	.	.	15	?	.	.
Cn1c(=O)cc(SCC(=O)N2CCCC2)c2ccccc21	7%	-13%	-1	-18%	6%	1%
COc1ccccc1N1CCN(CCN2C(=O)C3CCCCN3C2=O)CC1 (stereo not drawn)	3%	6%	-3	13µM*	0%	0%
CNC(=S)NN=C1CCC(c2ccccc2)CC1 (stereo not drawn)	.	.	6	45%	.	.
COCCN1Cc2cc3cc(C)ccc3nc2SC1=Nc1cccc(OC)c1	6%	-6%	-1	?	2%	0%
CCOC(=O)COc1ccc2c(=O)c(Oc3ccccc3Br)coc2c1	.	.	-2	14%	.	.
O=C(NCCC(=O)N1CCN(c2ncccn2)CC1)c1ccc(Br)cc1	.	.	-32*	27%	.	.
COc1ccccc1CCC(=O)N1CCC2(CC1)NC(=O)N(c1cccc(F)c1)N2	.	.	.	10µM*	.	.
CCCC(=O)c1cc2c(cc1NC(=O)c1cccs1)OCCO2	4%	6%	4	1%	1%	3%
Cc1cc(NC(=O)CN(C)S(=O)(=O)c2ccc3c(c2)CCCC(=O)N3)ccc1Br	-13%	21µM*	-8	0%	-9%	0%
C[N+](C)(C)CCN(Cc1ccc(Cl)cc1)c1ccccn1	-1%	-14%	?	16µM*	2%	0%
CC1(C)CC(=O)C2=C(C1)NC(Nc1nc3ccccc3o1)=NC2c1cccc(O)c1 (stereo not drawn)	.	21µM*	-8	.	?	.
SMILES	mIDH1 inhibitor	Nrf2 block	LDHA block	12-LOX inh	A549 tox	Nrf2 ARE act
Cc1ccc2c(c1C)NC(C)CC2C (stereo not drawn)	-6%	5%	4	4.5µM*!	-1%	0%
COC1CCN(C(=O)c2ccnc(-c3nnc4ccc(N5CCOCC5)nn34)c2)CC1	.	.	.	100µM*	.	.
O=C(c1cc2c(Cl)nc3ccccc3c2s1)N1CCCCC1	3%	7%	-3	-14%	-4%	6%
O=C(NCCN1CCCCCC1)C1CCCC1	.	.	-1	3%	.	.
COCCNc1nc(-c2ccc(Cl)cc2C)c2sccc2n1	.	.	0	?	.	8%
S=c1[nH]nc(-c2cc(-c3ccccc3)n[nH]2)n1/N=C/C(Br)=C/c1ccccc1	?	23µM*	-18	?	?	?
COc1cccc(C2CC(c3cccs3)=NN2C(=O)CSc2nc3c(cnn3-c3ccc(F)cc3)c(=O)[nH]2)c1OC (stereo not drawn)	-3%	?	0	.	-24%	-1%
Cc1ccsc1C1C=C(c2cccc(Br)c2)Nc2ncnn21 (stereo not drawn)	7%	-11%	0	.	-4%	7.9µM*
O=C(CSc1nncn2c1cc1sccc12)Nc1ccccc1C(F)(F)F	-15%	21µM*	-4	-12%	13%	2%
CC(=O)c1ccc(N2CCN(c3ncnc4c3nc3n4CCCC3)CC2)cc1	4%	23µM*	3	-11%	-5%	0%
COc1cccc(C(=O)Nc2cc(NC(=O)c3ccco3)ccc2OC)c1	4%	-24%	-12	-21%	1%	0%
CCC1c2ccsc2CCN1C(=O)COc1ccc2c(C)cc(=O)oc2c1 (stereo not drawn)	.	.	0	?	.	.
Clc1cccc(-c2noc(-c3ccc[nH]3)n2)c1	.	.	-22	45µM*	.	.
Cc1c(C(=O)OCc2ccc(C#N)cc2)oc2ccccc12	.	.	-5	-21%	.	.
Cn1c(CN2CCCCC2)nc2cc(NC(=O)c3ccc(F)cc3)ccc21	1%	12µM*	7	0%	-21%	3%
Cc1ccccc1Cc1c(C)nc2c(-c3ccccc3)c(C)[nH]n2c1=O	-5%	18µM*	-12	-16%	?	-1%
O=C(CNc1cccc2ccccc12)N/N=C/c1ccc([N+](=O)[O-])o1	5%	16µM*	4	-23%	?	10%
Cc1c(Cl)cccc1NC(=O)Cn1cnc(S(=O)(=O)N2CCOCC2)c1	.	.	5	-1%	.	.
